# Assay outcomes as filed in PubChem.
# HT1080-NT tox – kills 2HG-producing HT-1080-NT fibrosarcoma cells | Potency, µM (highest dose often 46.1 µM), actives largely listed as cytotoxic | hit rate 1.6% among 360,000 | HT-1080-NT fibrosarcoma viability, CellTiter-Glo ATP luminescence, 48 h;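 also: NT is the 2HG producing partner of a matched IDH1 knockdown line; nearly all actives have a fitted effect of over 55% in size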
#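 Viability of the 2HG-overproducing fibrosarcoma line after 48 hours of compound exposure at 37 degrees C was determined by luminescence with CellTiter-Glo, and concentration-effect curves were then fitted and categorized.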
# DT40 TDP1 no CPT – qHTS for Inhibitors of human tyrosyl-DNA phosphodiesterase 1 (TDP1): qHTS in cells in absence of CPT; DT40 Tdp1-/- hTDP1 cells, no CPT, ATP luminescence, 48 h; Potency, µM (doses to about 46.2 µM), actives largely listed as inhibitors; hit rate 15% among 420,000; also: nearly all actives have a fitted effect of over 55% in size
#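 Stably hTDP1-transfected Tdp1-null chicken DT40 cells were treated with library compounds minus camptothecin and grown for at least 48 hr at 37 °C, after which cellular ATP was quantified by luminescence.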
# IL-1B inflam inh – inflammasome signaling inhibition, IL-1 beta readout | hit rate 4.7% among 360,000 | activity change, % at 57.5 µM | THP-1 LPS/ATP IL-1B secretion, AlphaLISA, 16 h; active compounds read low; in the data active = activity change below about -50%; inconclusive = mostly about -30% to -49%
#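 THP-1 cells pretreated 1 hr with compounds (up to 57.5 uM final), then stimulated with LPS (250 ng/mL final) plus ATP (1.25 mM final); secreted IL-1B measured by AlphaLISA after 16 hr, decreased signal indicating inhibition.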
# TDP1 cell CPT – growth inhibition of DT40 Tdp1-/-;hTDP1 cells with camptothecin (screen for TDP1 inhibitors) | chicken DT40 Tdp1-/-;hTDP1 cells + 20 nM CPT, ATP luminescence, 48 h | Potency, µM (doses to about 46.2 µM), hits mostly inhibitors | hit rate 12% among 420,000; also: nearly all actives have a fitted effect of over 55% in size
#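 Chicken DT40 Tdp1-/- cells complemented with human TDP1, 400 cells/well, exposed to compounds plus 20 nM camptothecin for at least 48 h at 37 C; viability read as ATP content by CellTiter-Glo luminescence.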
# ELG1 repair inh – inhibitors of ELG1-dependent DNA repair in HEK293T cells; HEK293T ELG1-luciferase reporter, luminescence, 16 h; DNA damage induced by 5-fluorouridine; Potency, µM (highest dose often 46.1 µM), hits mostly inhibitors; hit rate 2.3% among 330,000; AID 504467; also: nearly all actives have a fitted effect of over 55% in size
#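 Quantitative HTS, concentration-response format. 2,000 cells/well co-treated with 5-fluorouridine and compound, 16 hr in 5% CO2 at 37 °C; ONE-Glo luminescence read after 30 min.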
# HT1080 IDH1KD tx – toxicity to HT-1080 IDH1 knockdown cells (counter line) | HT-1080 IDH1 knockdown viability, ATP luminescence, 48 h | Potency, µM (doses to about 46.1 µM), most hits filed as cytotoxic | hit rate 2% among 360,000
#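 Knockdown cells (IDH1KD HT-1080) received compounds 2 h after plating at 750 cells/well and were kept 48 h at 37 °C in 5% FBS RPMI. A CellTiter-Glo luminescence read gave % activity for curve fitting.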
# Numbers stand for hits; n = inactive; u = inconclusive; x = no result shown; [ ] = another dose, or the depositor's remark. Shown are actives, neighbours in structure and some others; about 19% of the full set was active somewhere. Unless noted, calls follow the shape of the dose curve; as a rule, active = well fitted curve in the direction sought with a large enough effect; inconclusive = small, poorly fitted or top-dose-only effect, or another doubt; inactive = no such curve, though single readings can be large; an effect the other way counts as inactive or inconclusive.
SMILES,HT1080-NT tox,DT40 TDP1 no CPT,IL-1B inflam inh,TDP1 cell CPT,ELG1 repair inh,HT1080 IDH1KD tx
O=C(Cc1ccc(-n2c(=O)c3ccccc3n(Cc3ccccc3Cl)c2=O)cc1)NCC1CCCO1 (centres undefined),n,u,n,u,9.2µM,n
O=C1S/C(=C/c2ccccc2F)C(=O)N1CCN=C1NS(=O)(=O)c2ccccc21,n,u,-97,16µM,u,n
COc1cnc(-c2ccccc2)nc1Sc1ccccc1,n,u,n,n,u,n
O=C(Cn1ncc2c3ccccc3n(Cc3cccc(Cl)c3)c2c1=O)N1CCCCC1,x,12µM,x,21µM,x,x
CC1C=Cc2ccccc2N1C(=O)c1ccccc1 (centres undefined),n,n,n,n,n,n
O=C(NC1CC1)C1CCN(S(=O)(=O)c2ccc(Cl)c([N+](=O)[O-])c2)CC1,u,u,-97,n,u,u
CCCCC(CC)CNC(=O)C(Cc1ccccc1)NS(=O)(=O)c1ccc2c(c1)CCC(=O)N2 (centres undefined),n,n,n,u,n,n
O=C(Nc1cccc2c1CCCC2)C1CCN(c2nnnn2-c2ccccc2)CC1,n,16µM,n,u,n,n
O=C(CC[C@H]1O[C@@H](n2ccc(=O)[nH]c2=O)[C@H](O)[C@@H]1O)N[C@H](Cc1ccccc1)C(=O)NCc1cccs1,n,n,n,n,x,n
CCCCN(C)CCCNC(=O)CN1C(=O)COc2ccc(S(=O)(=O)N3CCOCC3)cc21,n,n,n,n,n,n
CC1(C(=O)Nc2ccc(Cl)c(Cl)c2)CCN1C(=O)CC(c1ccccc1)c1ccccc1 (centres undefined),u,23µM,n,18µM,x,u
O=C(Cc1ccccc1)N/N=C/c1ccccc1Cl,n,n,n,n,u,n
CN1CCc2nc(NC(=O)c3cccc(S(=O)(=O)N4CCc5ccccc54)c3)sc2C1,n,n,n,n,n,n
COc1ccc(C2c3c(-c4ccccc4O)n[nH]c3C(=O)N2Cc2ccco2)cc1 (centres undefined),u,u,-74.8,u,u,u
CCCCN(C)C(=O)Cn1c(SCC(=O)Nc2ccc(C)c(C)c2)nc2ccccc21,x,13µM,x,u,x,x
C=CCC[C@@H](Cc1ccc(F)cc1)C(=O)OC[C@H](Cc1c[nH]c2ccccc12)NC(=O)[C@@H](CC=C)CC(=O)NCCO,n,u,n,u,u,u
COc1cccc(C(=O)Nc2ccc3c(c2)n(C)c(=O)n3C)c1,n,u,n,n,u,n
O=C(C[n+]1cc(Br)cc(Br)c1)c1ccccc1,n,n,n,n,n,n
Cc1ccc(CNc2ncnc3c2nnn3C)cc1,x,u,x,n,x,x
OCCC1CN(Cc2ccc(Oc3ncccn3)cc2)CCN1C1CCCCC1 (centres undefined),u,n,n,n,n,n
CC(C)(C)N1CC(C(=O)Nc2ccc(C(N)=O)cc2)CC1=O (centres undefined),n,n,n,n,x,n
COC(=O)c1ccccc1C(=O)c1c(C)cc(C)cc1C,n,u,x,u,x,n
O=C(C[n+]1cc(Br)cc2ccccc21)c1ccc(Cl)cc1,n,18µM,n,u,n,u
COc1ccc(C(=O)C2CCCN(C(=O)c3csc(C(C)=O)c3)C2)c(C)c1 (centres undefined),n,n,n,u,n,n
CCc1nc2ccc(C(=O)NCCOc3ccc(OC)cc3)cn2c1N(C)Cc1nccn1C,n,n,n,n,x,n
SMILES,HT1080-NT tox,DT40 TDP1 no CPT,IL-1B inflam inh,TDP1 cell CPT,ELG1 repair inh,HT1080 IDH1KD tx
CSc1cccc(NC(=O)N2CCc3ccc(NC(=O)c4ccccn4)cc3C2)c1,u,13µM,n,u,u,n
CN1c2ccccc2N(C)C1c1ccc2c(c1)OCO2,n,16.4µM,n,23.1µM,n,u
CN(Cc1ccccc1)C(C(=O)NC1CCCCC1)c1ccc(Cl)cc1 (centres undefined),x,n,x,n,x,x
COc1ccccc1NC(=O)CN1CCC(n2c(C)nc3cc(F)ccc32)CC1,n,23.1µM,n,u,u,n
O=C(Nc1ccccc1)Nc1ccc(O)c2ccccc12,n,11.6µM,n,1.64µM,x,n
CCOc1cc(/C=N/Nc2nc(C)cc(=O)[nH]2)ccc1O,n,n,n,n,u,n
NC(Cc1ccc(C(F)(F)F)cc1)c1csc(Nc2ccc(S(N)(=O)=O)cc2)n1 (centres undefined),20.6µM,20.6µM,u,13µM,x,u
CCC(=O)Nc1ccc2nc(SCCOc3ccc(C)cc3OC)sc2c1,x,15µM,x,u,x,x
